Experimental data taken from PubChem BioAssay AID743286 (National Center for Advancing Translational Sciences (NCATS), 2014).
In all, about 1,100 compounds went through this assay and about 340 (31%) were called active. Inconclusive results (about 40%) are left out. Calls follow the shape of the dose curve; as a rule, active = well fitted inhibition curve with a large enough effect; inconclusive = small, poorly fitted or top-dose-only effect; inactive = flat fitted curve, though single readings scatter. These entries were drawn from the full list.

target: Phosphatidylinositol 5-phosphate 4-kinase type-2 alpha (Homo sapiens) (UniProt P48426); assay: qHTS for Inhibitors of PI5P4K: Confirmation in Primary Assay; conditions: PI5P4Kalpha enzyme, ADP-Glo luminescence, 60 min; series mostly up to 76.9 µM; activity change, negative = inhibition: at the top concentration; also: nearly all actives have a fitted effect of over 65% in size
Sequence (P48426 whole entry, looked up): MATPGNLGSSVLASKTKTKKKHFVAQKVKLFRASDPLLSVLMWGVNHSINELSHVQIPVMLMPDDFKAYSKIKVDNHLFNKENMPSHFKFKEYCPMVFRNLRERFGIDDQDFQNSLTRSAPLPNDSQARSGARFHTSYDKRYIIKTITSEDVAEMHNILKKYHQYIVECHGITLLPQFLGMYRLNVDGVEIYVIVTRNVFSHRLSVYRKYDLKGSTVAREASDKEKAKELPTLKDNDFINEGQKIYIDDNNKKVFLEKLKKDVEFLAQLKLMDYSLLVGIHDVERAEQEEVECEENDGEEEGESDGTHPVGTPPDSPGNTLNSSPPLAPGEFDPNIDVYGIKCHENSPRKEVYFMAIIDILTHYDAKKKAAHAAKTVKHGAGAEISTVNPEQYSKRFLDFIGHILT
How it was run: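 PI5P4Kα with PI5P substrate in 0.038 M HEPES pH 7.4, 0.28 mM EGTA, 0.1% CHAPS, 5% DMSO; reaction started with 5 µM ATP (final), 60 min at room temperature. ADP formed read by ADP-Glo luminescence end-point.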
% is scaled to controls: 0 for no effect and ±100 for the full control effect; potency is read from the fitted curve at half-maximal effect.

| SMILES | activity change, negative = inhibition | Potency |
| --- | --- | --- |
| COc1ccc(C(C(=O)NC2CCCC2)N(C(=O)c2snc(C(N)=O)c2N)c2cccc(O)c2)cc1 (stereo not given) | -27.8% (inactive) |  |
| O=C(NCc1ccco1)c1cc2ccc(O)cc2oc1=O |  | 14.1 µM (active) |
| CC1CCCC(C)N1C(=O)COC(=O)CNC(=O)c1ccccc1 (stereo not given) | 0.689% (inactive) |  |
| Cc1cc2nc(-c3ccco3)c(Cc3cccc(F)c3)n2c(C)c1Br |  | 6.31 µM (active) |
| CC(C)(NC(=O)c1ccccc1)c1nc2ccccc2s1 | -17.8% (inactive) |  |
| Cc1csc(NC(=O)CSc2sc3c(O)cc(=O)[nH]c3c2C#N)n1 |  | 14.1 µM (active) |
| Cc1ccc(-c2csc(NS(=O)(=O)c3cccc(F)c3)n2)o1 |  | 11.2 µM (active) |
| CN(Cc1ccccc1)C(=O)c1csc([C@H]2C[C@H](O)[C@@H](CO)O2)n1 | -0.235% (inactive) |  |
| COc1ccccc1CNc1nc(NCc2cccc(OC)c2OC)c2sccc2n1 | -9.72% (inactive) |  |
| O=S(=O)(Nc1ccccc1N1CCCCC1)c1ccc(Cl)s1 | 13.5% (inactive) |  |
| COc1ccc(Cl)cc1C(Nc1cccnc1)c1ccc2cccnc2c1O (stereo not given) |  | 12.6 µM (active) |
| N#Cc1ccc(COC(=O)CC(NC(N)=O)c2ccc(Cl)cc2)cc1 (stereo not given) | -7.64% (inactive) |  |
| O=S(=O)(Nc1ccc2cn[nH]c2c1)c1ccccc1 | 0.969% (inactive) |  |
| COc1ccc2ccccc2c1C1CC(=O)N2CN(C3CCCCC3)CSC2=C1C#N (stereo not given) |  | 15.8 µM (active) |
| Cc1noc(C)c1CCC(=O)N1CCCC(CCC(=O)NCc2ccc(F)c(F)c2)C1 (stereo not given) | 6.69% (inactive) |  |
| COc1ccc(CCNC(=O)c2cc(-c3ccco3)nc3ccccc23)cc1 |  | 15.8 µM (active) |
| COc1ccc(OC)c(NC(=O)CN(Cc2ccc(F)cc2)C2CCCCC2)c1 | -1.93% (inactive) |  |
| CCN(CC)CCCCCC(=O)Nc1ccccc1C(=O)Nc1ccccc1 | 0.323% (inactive) |  |
| O=C(Cn1cnc2c(OCc3ccccc3)ncnc21)NCc1nc2ccccc2[nH]1 | 0.539% (inactive) |  |
| OC(c1ccc(Cl)c(F)c1)c1ncc(-c2ccc(Oc3ccccc3)cc2)[nH]1 (stereo not given) | -11.5% (inactive) |  |

| SMILES | activity change, negative = inhibition | Potency |
| --- | --- | --- |
| O=C(OCC(=O)N1CCCCCC1)c1ccc(Cl)c(S(=O)(=O)N2CCCC2)c1 | -7.9% (inactive) |  |
| NS(=O)(=O)c1ccc(NC(=O)C2Cc3ccccc3CN2C(=O)c2ccco2)cc1 (stereo not given) |  | 14.1 µM (active) |
| O=C(COc1ccc2ccccc2c1)Nc1cccc(C(=O)Nc2ccccc2C(=O)O)c1 |  | 20 µM (active) |
| O=C(Nc1cccc(Cl)c1)N1CCCC1 | -2.89% (inactive) |  |
| Cc1oc(-c2ccc(Cl)cc2)cc1-c1nn2c(-c3ccoc3C)nnc2s1 |  | 14.1 µM (active) |
| O=C(c1cccnc1)N(c1cc2sc(=O)oc2c2ccccc12)S(=O)(=O)c1ccccc1 | -17.1% (inactive) |  |
| O=C(CCS(=O)(=O)c1ccc2c(c1)NC(=O)CS2)NCCc1ccc(Cl)cc1 | -2.61% (inactive) |  |
| Cc1ccc([N+](=O)[O-])cc1NC(=O)CCSc1ccc(Cl)cc1 | 11.2% (inactive) |  |
| CN(c1cccc(NC(=O)c2ccc(N(C)S(=O)(=O)c3ccccc3)cc2)c1)S(C)(=O)=O | 2.47% (inactive) |  |
| NS(=O)(=O)c1cc(C(=O)NC2CCSc3ccccc32)ccc1Cl (stereo not given) |  | 0.891 µM (active) |
| CCOc1ccc(CC(=O)Nc2sc(Cc3ccccc3)c(C)c2C(N)=O)cc1OCC | -12.1% (inactive) |  |
| CCCNC(=O)C1(C)CCCN(C(=O)c2cc(C)nn2C(C)(C)C)C1 (stereo not given) | 0.849% (inactive) |  |
| Cc1cccc(Nc2nc(NCc3ccco3)c3ccccc3n2)c1 |  | 35.5 µM (active) |
| O=C(Cn1cc(COc2ccc(Br)cc2[N+](=O)[O-])nn1)c1ccc(O)cc1 | -24.8% (inactive) |  |
| Cc1csc(=O)n1CCC(=O)OCC(=O)Nc1ccc(N2CCOCC2)cc1 | -1.41% (inactive) |  |
| O=S(=O)(c1ccc(Br)cc1)N1CCCc2ccccc21 | 7.69% (inactive) |  |
| COC(=O)CSc1nc(C)cc(C)n1 | 1.95% (inactive) |  |
| Cc1ccnc2nc(C(=O)OCC(=O)NC3CCCC(C)C3C)nn12 (stereo not given) | 5.28% (inactive) |  |
| Cc1ccc(Nc2nc(NCc3ccco3)c3ccccc3n2)cc1 |  | 35.5 µM (active) |
| COc1cc(OC)cc(-c2nnc(NC(=O)CCS(=O)(=O)c3ccc(C)cc3)o2)c1 | -24.4% (inactive) |  |
